# According to PubChem BioAssay (EPA / NIEHS):
# Active and inactive are the calls of the source. Rule for the calls: active = hit-call score of the fitted dose curve at least 0.9, where 1 is the maximum; inactive = score below 0.9.
# Columns and labels:
# [1] = read-out: Vascular cell adhesion molecule 1 (VCAM1), VCAM1 (gene 7412); assay: BSK_hDFCGF_VCAM1: BioMAP Diversity Plus: hDFCGF Assay for Vascular cell adhesion molecule 1 (VCAM1) Biomarker Activity (AID 2283065); conditions: primary human foreskin fibroblasts; actives raise or lower the signal;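 for AC50: VCAM-1 protein level quantified by ELISA after 24 h chemical exposure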
# In short: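 Measured after 24 h chemical treatment of primary human skin fibroblasts, VCAM-1 was detected by ELISA and concentration-response analysed in both directions versus DMSO vehicle.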
# [2] = read-out: Plasminogen activator inhibitor-1 (PAI1), SERPINE1 (gene 5054); assay: BSK_hDFCGF_PAI1: BioMAP Diversity Plus: hDFCGF Assay for Plasminogen activator inhibitor-1 (PAI1) Biomarker Activity (AID 2283066); conditions: primary human foreskin fibroblasts; actives raise or lower the signal
# In short: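 Human skin fibroblast cultures receive chemical for 24 h before PAI-1 is measured by ELISA; signal changes are fitted bidirectionally against DMSO-treated wells.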
# [3] = read-out: Intercellular Adhesion Molecule 1 (ICAM1), ICAM1 (gene 3383); assay: BSK_KF3CT_ICAM1: BioMAP Diversity Plus: KF3CT Assay for Intercellular Adhesion Molecule 1 (ICAM1) Biomarker Activity (AID 2283067); conditions: primary human keratinocytes with fibroblasts; actives raise or lower the signal
# In short: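 Bidirectional curve fitting against a DMSO baseline was applied to ICAM-1 ELISA signal from primary human skin co-cultures harvested 24 h after treatment, with SRB staining of parallel wells for overt cytotoxicity.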
# [4] = read-out: Interferon-gamma inducible Protein 10 (IP10), CXCL10 (gene 3627); assay: BSK_KF3CT_IP10: BioMAP Diversity Plus: KF3CT Assay for Interferon-gamma inducible Protein 10 (IP10) Biomarker Activity (AID 2283068); conditions: primary human keratinocytes with fibroblasts; actives raise or lower the signal
# In short: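 In a primary skin co-culture of keratinocytes and fibroblasts, IP-10 is quantified by ELISA at 24 h after dosing. SRB staining of parallel wells monitors overt toxicity. Curves are fitted both directions against DMSO.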
# [5] = BSK_KF3CT_SRB: Viability Assessment in the BioMAP Diversity Plus: KF3CT Assay (AID 2283069); conditions: primary human keratinocytes with fibroblasts;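 note: total protein by sulforhodamine B staining as a cytotoxicity measure; read 24 h after compound addition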
# In short: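 Cytotoxicity was gauged by SRB staining (0.1% SRB, 10% TCA fixation, 560 nm) of parallel cultures at 24 h. The cells were primary human skin keratinocytes co-cultured with fibroblasts, and activity was fitted in both directions against DMSO.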
# [6] = read-out: Interleukin-1 alpha (IL1a), IL1A (gene 3552); assay: BSK_KF3CT_IL1a: BioMAP Diversity Plus: KF3CT Assay for Interleukin-1 alpha (IL1a) Biomarker Activity (AID 2283070); conditions: primary human keratinocytes with fibroblasts; actives raise or lower the signal
# In short: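 IL-1a was detected by ELISA 24 h after chemical treatment of a co-culture of human skin keratinocytes and foreskin fibroblasts. Gain or loss of signal was fitted against the DMSO baseline.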
# [7] = read-out: TIMP metallopeptidase inhibitor 2 (TIMP2), TIMP2 (gene 7077); assay: BSK_KF3CT_TIMP2: BioMAP Diversity Plus: KF3CT Assay for TIMP metallopeptidase inhibitor 2 (TIMP2) Biomarker Activity (AID 2283071); conditions: primary human keratinocytes with fibroblasts; actives raise or lower the signal
# In short: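 Measurements come from ELISA detection of TIMP-2 at 24 hours in a dosed human keratinocyte and foreskin fibroblast co-culture. DMSO serves as negative control and baseline.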
# [8] = read-out: Transforming growth factor beta 1 (TGFb1), TGFB1 (gene 7040); assay: BSK_KF3CT_TGFb1: BioMAP Diversity Plus: KF3CT Assay for Transforming growth factor beta 1 (TGFb1) Biomarker Activity (AID 2283072); conditions: primary human keratinocytes with fibroblasts; actives raise or lower the signal
# In short: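 TGF-b1 ELISA on a 24 h dosed co-culture of human keratinocytes and foreskin fibroblasts; cytotoxicity tracked in parallel cultures by SRB staining.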
# [9] = read-out: C-C motif chemokine 2 (Homo sapiens) (UniProt P13500); assay: BSK_KF3CT_MCP1: BioMAP Diversity Plus: KF3CT Assay for Monocyte Chemoattractant Protein 1 (MCP1/CCL2) Biomarker Activity (AID 2283073); conditions: primary human keratinocytes with fibroblasts; actives raise or lower the signal
# In short: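 Biomarker MCP-1 is measured by ELISA in primary human keratinocytes co-cultured with foreskin fibroblasts, 24 h after chemical treatment; DMSO serves as the negative control and activity baseline.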
# [10] = read-out: Matrix Metallopeptidase 9 (MMP9), MMP9 (gene 4318); assay: BSK_KF3CT_MMP9: BioMAP Diversity Plus: KF3CT Assay for Matrix Metallopeptidase 9 (MMP9) Biomarker Activity (AID 2283074); conditions: primary human keratinocytes with fibroblasts; actives raise or lower the signal;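 for AC50: MMP9 protein level quantified by ELISA in the co-culture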
# In short: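 MMP-9 quantified by ELISA after 24 h chemical treatment of primary human skin keratinocyte/fibroblast co-cultures; gain or loss fitted against DMSO, with parallel SRB staining (0.1% SRB, 560 nm) for overt cytotoxicity.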
# [11] = read-out: urokinase plasminogen activator (uPA), PLAU (gene 5328); assay: BSK_KF3CT_uPA: BioMAP Diversity Plus: KF3CT Assay for urokinase plasminogen activator (uPA) Biomarker Activity (AID 2283075); conditions: primary human keratinocytes with fibroblasts; actives raise or lower the signal
# In short: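 ELISA read-out of uPA 24 h after dosing human skin keratinocytes co-cultured with foreskin fibroblasts. Signal change fitted both ways relative to DMSO; sulforhodamine B on parallel cultures marks overt cytotoxicity.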
# CD40, CD40 (gene 958) = assay: BSK_LPS_CD40: BioMAP Diversity Plus: LPS Assay for CD40 Biomarker Activity (AID 2283076); conditions: primary human HUVEC with PBMC; actives raise or lower the signal
# In short: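 Using a multiplexed primary human co-culture (umbilical vein endothelium plus PBMC), CD40 was read by ELISA 24 h after dosing, with cytotoxicity tracked by sulforhodamine B staining of parallel cultures and activity fitted bidirectionally versus DMSO.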
# [12] = read-out: E-selectin (Homo sapiens) (UniProt P16581); assay: BSK_LPS_Eselectin: BioMAP Diversity Plus: LPS Assay for Eselectin Biomarker Activity (AID 2283077); conditions: primary human HUVEC with PBMC; actives raise or lower the signal
# In short: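 Dose chemical onto LPS-driven HUVEC/PBMC co-culture; after 24 h, run ELISA for E-selectin; fit up- and down-going responses relative to DMSO control.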
# [13] = read-out: Interleukin-8 (IL8), CXCL8 (gene 3576); assay: BSK_LPS_IL8: BioMAP Diversity Plus: LPS Assay for Interleukin-8 (IL8) Biomarker Activity (AID 2283078); conditions: primary human HUVEC with PBMC; actives raise or lower the signal
# In short: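 In this LPS system, chemical-treated human umbilical vein endothelium/PBMC co-cultures were harvested at 24 h for IL-8 ELISA.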
# [14] = BSK_LPS_SRB: Viability Assessment in the BioMAP Diversity Plus: LPS Assay (AID 2283079); conditions: primary human HUVEC with PBMC;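 note: total protein by sulforhodamine B absorbance as a cytotoxicity measure; measured one day after compound addition; fitted in both directions against DMSO so loss or gain of signal counts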
# In short: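 Cytotoxicity endpoint in human endothelial–PBMC co-culture: 24 h exposure, then SRB (0.1%) staining, 560 nm read.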
# [15] = read-out: Interleukin-1 alpha (IL1a), IL1A (gene 3552); assay: BSK_LPS_IL1a: BioMAP Diversity Plus: LPS Assay for Interleukin-1 alpha (IL1a) Biomarker Activity (AID 2283080); conditions: primary human HUVEC with PBMC; actives raise or lower the signal
# In short: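 Primary human HUVEC and PBMC co-culture stimulated with LPS is dosed and harvested at 24 h. Both increases and decreases in ELISA-measured IL-1a are scored relative to DMSO.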
# [16] = read-out: Monocyte Chemoattractant Protein-1 (MCP1), CCL2 (gene 6347); assay: BSK_LPS_MCP1: BioMAP Diversity Plus: LPS Assay for Monocyte Chemoattractant Protein-1 (MCP1) Biomarker Activity (AID 2283081); conditions: primary human HUVEC with PBMC; actives raise or lower the signal;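 for AC50: secreted MCP-1 protein quantified by ELISA in culture supernatant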
# In short: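 Values derive from bidirectional fitting against DMSO of ELISA-measured MCP-1 in a human primary endothelial and mononuclear cell co-culture, 24 h after chemical addition under LPS activation.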
# [17] = BSK_LPS_PGE2: BioMAP Diversity Plus: LPS Assay for Prostaglandin E2 (PGE2) Biomarker Activity (AID 2283082); conditions: primary human HUVEC with PBMC; actives raise or lower the signal
# In short: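 Primary human endothelial cells and blood mononuclear cells, co-cultured with LPS, receive test chemical; PGE2 ELISA follows at 24 h, with SRB-stained parallel cultures flagging cytotoxicity.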
# [18] = read-out: Macrophage colony-stimulating factor (MCSF), CSF1 (gene 1435); assay: BSK_LPS_MCSF: BioMAP Diversity Plus: LPS Assay for Macrophage colony-stimulating factor (MCSF) Biomarker Activity (AID 2283083); conditions: primary human HUVEC with PBMC; actives raise or lower the signal
# In short: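 Bidirectional fit versus DMSO of ELISA-measured M-CSF in co-cultured human umbilical vein endothelial cells and PBMC, sampled 24 h after dosing.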
# [19] = read-out: Tissue Factor, F3 (gene 2152); assay: BSK_LPS_TissueFactor: BioMAP Diversity Plus: LPS Assay for Tissue Factor Biomarker Activity (AID 2283084); conditions: primary human HUVEC with PBMC; actives raise or lower the signal
# In short: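 Read-out: CD142 ELISA, 24 h. System: LPS-driven human endothelial/PBMC co-culture. Analysis: up- or down-signal fitted against DMSO.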
# Chain of E-selectin (Homo sapiens) (P16581 whole entry, looked up): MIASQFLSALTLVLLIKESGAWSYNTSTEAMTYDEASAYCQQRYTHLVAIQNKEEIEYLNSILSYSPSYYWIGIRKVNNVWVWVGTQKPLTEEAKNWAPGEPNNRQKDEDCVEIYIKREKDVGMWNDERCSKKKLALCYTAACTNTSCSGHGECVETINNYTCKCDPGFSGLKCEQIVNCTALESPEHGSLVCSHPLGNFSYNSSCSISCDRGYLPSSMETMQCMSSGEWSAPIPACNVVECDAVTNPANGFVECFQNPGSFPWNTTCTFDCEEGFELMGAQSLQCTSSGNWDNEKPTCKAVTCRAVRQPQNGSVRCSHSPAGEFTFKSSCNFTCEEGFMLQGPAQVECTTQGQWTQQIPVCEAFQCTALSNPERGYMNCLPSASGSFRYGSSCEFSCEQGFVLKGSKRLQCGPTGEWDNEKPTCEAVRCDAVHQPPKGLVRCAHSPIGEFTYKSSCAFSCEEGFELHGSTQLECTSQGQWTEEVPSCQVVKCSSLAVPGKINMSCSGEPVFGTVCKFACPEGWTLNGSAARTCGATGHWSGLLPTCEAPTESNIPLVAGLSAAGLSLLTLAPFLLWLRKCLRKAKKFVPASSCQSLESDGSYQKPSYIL
compound,measurement,setting,value
C(=NC1CCCCC1)=NC1CCCCC1,AC50,[1],10.7 µM (active)
same,AC50,[2],20 µM (active)
same,AC50,[3],20 µM (active)
same,AC50,[4],14.9 µM (active)
same,AC50,[5],15 µM (active)
same,AC50,[6],17.2 µM (active)
same,AC50,[7],20 µM (active)
same,AC50,[8],9.13 µM (active)
same,AC50,[9],29.4 µM (active)
same,AC50,[10],12.6 µM (active)
same,AC50,[11],28.8 µM (active)
same,AC50,"CD40, CD40 (gene 958)",27.4 µM (active)
same,AC50,[12],34.9 µM (active)
same,AC50,[13],30.9 µM (active)
same,AC50,[14],32.8 µM (active)
same,AC50,[15],29.4 µM (active)
same,AC50,[16],30 µM (active)
same,outcome,[17],inactive
same,AC50,[18],20 µM (active)
same,AC50,[19],34.8 µM (active)
COP(=S)(OC)Oc1ccc(S(=O)(=O)N(C)C)cc1,outcome,[1],inactive
same,outcome,[2],inactive
same,outcome,[3],inactive
same,outcome,[4],inactive
same,outcome,[5],inactive
same,outcome,[6],inactive
same,outcome,[7],inactive
same,outcome,[8],inactive
same,outcome,[9],inactive
same,outcome,[10],inactive
same,outcome,[11],inactive
same,outcome,"CD40, CD40 (gene 958)",inactive
same,outcome,[12],inactive
same,outcome,[13],inactive
same,outcome,[14],inactive
same,AC50,[15],0.0677 µM (active)
same,outcome,[16],inactive
same,outcome,[17],inactive
same,outcome,[19],inactive
OCc1ccco1,outcome,[1],inactive
same,outcome,[2],inactive
same,outcome,[3],inactive
same,outcome,[4],inactive
same,outcome,[5],inactive
same,outcome,[6],inactive
same,outcome,[7],inactive
same,outcome,[8],inactive
same,outcome,[9],inactive
same,outcome,[10],inactive
same,outcome,[11],inactive
same,outcome,"CD40, CD40 (gene 958)",inactive
same,outcome,[12],inactive
same,outcome,[13],inactive
same,outcome,[14],inactive
same,outcome,[15],inactive
same,outcome,[16],inactive
same,outcome,[17],inactive
same,outcome,[19],inactive
O=S(=O)(c1ccc(Cl)cc1)c1ccc(Cl)cc1,AC50,[1],5.32 µM (active)
same,outcome,[2],inactive
same,outcome,[3],inactive
same,outcome,[5],inactive
same,outcome,[6],inactive
same,outcome,[7],inactive
same,outcome,[8],inactive
same,outcome,[9],inactive
same,outcome,[10],inactive
same,outcome,[11],inactive
same,outcome,"CD40, CD40 (gene 958)",inactive
same,outcome,[12],inactive
same,outcome,[13],inactive
same,outcome,[14],inactive
same,outcome,[15],inactive
same,outcome,[16],inactive
same,outcome,[17],inactive
same,outcome,[18],inactive
same,outcome,[19],inactive
COc1cc(OC)nc(NC(=O)NS(=O)(=O)c2ncccc2C(=O)N(C)C)n1,outcome,[1],inactive
same,outcome,[2],inactive
same,outcome,[3],inactive
same,outcome,[5],inactive
same,outcome,[6],inactive
same,outcome,[7],inactive
same,outcome,[8],inactive
same,outcome,[9],inactive
same,outcome,[10],inactive
same,outcome,[11],inactive
same,outcome,"CD40, CD40 (gene 958)",inactive
same,outcome,[12],inactive
same,outcome,[13],inactive
same,outcome,[14],inactive
same,outcome,[15],inactive
same,outcome,[16],inactive
same,outcome,[17],inactive
same,outcome,[19],inactive
CC(C)(C)CC(C)(C)c1ccc(O)cc1,AC50,[1],10.8 µM (active)
same,AC50,[2],8.03 µM (active)
same,AC50,[3],11.3 µM (active)
same,AC50,[5],6.93 µM (active)
same,AC50,[6],7.85 µM (active)
same,AC50,[7],7.95 µM (active)
same,AC50,[9],6.72 µM (active)
same,AC50,[10],9.64 µM (active)
same,AC50,[11],9.6 µM (active)
same,AC50,"CD40, CD40 (gene 958)",7.8 µM (active)
same,AC50,[12],11.7 µM (active)
same,AC50,[13],13.9 µM (active)
same,AC50,[14],12.9 µM (active)
same,AC50,[15],8.47 µM (active)
same,AC50,[16],10.5 µM (active)
same,outcome,[17],inactive
same,AC50,[19],9.02 µM (active)
